Assay results published in PubChem BioAssay (EPA / NIEHS).
Where a structure was tested more than once in an assay, its records may differ in their call. Calls of active or inactive are those of the source. Rule for the calls: active = hit-call score of the fitted dose curve at least 0.9, where 1 is the maximum; inactive = score below 0.9.

These compounds were tested on Vascular cell adhesion molecule 1 (VCAM1), VCAM1 (gene 7412) (assay: BSK_BF4T_VCAM1: BioMAP Diversity Plus: BF4T Assay for Vascular cell adhesion molecule 1 (VCAM1) Biomarker Activity (AID 2284249)). Conditions: primary human bronchial epithelial cells with fibroblasts.
Experimental: BSK_BF4T is a cell-based, multiplexed-readout assay that uses bronchial epithelial cells and dermal fibroblasts, a human vascular primary cell, with measurements taken at 24 hours after chemical dosing in a microplate: 96-well plate.BSK_BF4T_VCAM1 is an assay component measured in the BSK_BF4T assay. It measures VCAM-1 antibody related to regulation of gene expression using ELISA technology.Data from the assay component BSK_BF4T_VCAM1 was analyzed at the endpoint, BSK_BF4T_VCAM1, in the positive analysis fitting direction relative to DMSO as the negative control and baseline of activity. Using a type of binding reporter, gain or loss-of-signal activity can be used to understand protein changes. To generalize the intended target to other relatable targets, this assay endpoint is annotated to the 'cell adhesion molecules' intended target family, where the subfamily is 'Immunoglobulin CAM'.
The levels of cell surface (or secreted, indicated by the prefix "s") biomarker endpoints were measured by ELISA. Overt cytotoxicity to cells in confluent adherent cultures (all systems other than the BT system) was assessed by measuring total protein levels using sulforhodamine B (SRB) staining in parallel cultures at the time of biomarker measurements, indicated as SRB endpoints. For proliferation assays for adherent cell types, individual cell types are cultured at sub-confluence and relative cell numbers quantified by SRB staining at time points optimized for each system (48 h: 3C and CASM3C systems; 72 h: BT and HDF3CGF systems; 96 h: SAg system). SRB was performed by staining cells with 0.1% SRB after fixation with 10% TCA and reading wells at 560 nm.Viability and proliferation of PBMC (T cells) was quantified by Alamar Blue reduction for the SAg and BT systems. For PBMC viability (referred to as PBMC Cytotoxicity within the assay endpoint names), cells were plated (75,000/well in a 96-well plate) and then chemical samples added for 1 h before addition of activators, SEB and TSST-1 (20 ng/mL final concentration each). Cells were incubated for 90 h. Then, Alamar Blue (20 uL/well) (Invitrogen, Cat DAL1100) was added for 6 h, and the plates were read with a fluorescence microplate reader at 546/580 nm (excitation/emission). For PBMC proliferation, cells were plated and activated as above but incubated for only 16 h prior to addition of Alamar Blue. Plates were read after 6 h.
For O=C(O)C(F)(OC(F)(F)C(F)(F)C(F)(F)F)C(F)(F)F (stereo not given), the outcome was “inactive”.
In the case of C=CC(=O)OCC(F)(F)C(F)F, the outcome is reported as “inactive” and the AC50 is reported as 30 µM (active).
For COC(=O)C(F)(F)C(F)(F)OC(F)(C(F)(F)F)C(F)(F)OC(F)=C(F)F (stereo not given), the outcome was “inactive”.
With OCC(F)(F)OC(F)(F)C(F)(F)OC(F)(F)C(F)(F)OC(F)(F)F the outcome was “inactive”.
In the case of OCC(F)(F)OC(F)(F)C(F)(F)OC(F)(F)C(F)(F)OC(F)(F)CO, the outcome is reported as “inactive”.
For CC(O)C(F)(F)C(F)(F)F (stereo not given), the outcome was “inactive”.
FC(F)(F)C(F)(C(F)(F)F)C(F)(F)C(F)(F)CC1CO1 (stereo not given) was tested, and the outcome was “inactive”.
In the case of O=C(O)C(F)(F)OC(F)(F)C(F)(F)OC(F)(F)F, the outcome is reported as “inactive”.
For OCC(F)(F)OC(F)(F)C(F)(F)OC(F)(F)CO, the outcome was “inactive”.
With O=C(O)C=CC(F)(C(F)(F)F)C(F)(F)F the outcome was “inactive”.
In the case of O=C(O)C(F)(F)C(F)(F)C(=O)O, the outcome is reported as “inactive”.
In the case of O=S(=O)(F)C(F)(F)C(F)(F)C(F)(F)C(F)(F)C(F)(F)C(F)(F)C(F)(F)C(F)(F)F, the outcome is reported as “inactive”.
With NC(=O)C(F)(F)C(F)(F)F the outcome was “inactive”.
O=C(O)C(F)(F)OC(F)(F)C(F)(F)OC(F)(F)C(=O)O was tested, and the outcome was “inactive”.
